This passage reports inhibition results from PubChem BioAssay AID1486 (The Scripps Research Institute Molecular Screening Center, 2009).

The whole screen tested about 220,000 compounds, of which about 2,400 (1.1%) were called active. The entries come from a sample that favours actives as a whole. Unmarked numbers belong to inactive results.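 The calls were made as follows: active = inhibition above a per-campaign cutoff, the mean inhibition of all tested compounds plus 3 SD (cut at about 27% in these data); inactive = the rest.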

This assay is described as follows: growth loss in parental Ba/F3 cells – cell-based, murine pro-B, CellTiter-Glo luminescence, counter-screen for JAK2V617F inhibitor project (AID 1486).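 Also: 0% = DMSO wells and 100% = JAK Inhibitor I control wells.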 The note with it: Ba/F3 parental viability, CellTiter-Glo ATP luminescence; at 5.6 µM; stronger effect = higher value.
The term inhibition denotes the drop in the measured response relative to a control, in per cent. On to `COc1ccc(-n2cc(CNC3CCOCC3)c(-c3cccc(F)c3)n2)cc1`, for which the inhibition was 5.7%.

Consider `COc1ccc(N2CCN(Cc3cc(=O)oc4ccc5ccccc5c34)CC2)cc1`, for which the inhibition was 5.38%.

For the compound `Cc1noc(C)c1COc1cccc(C(=O)Nc2cccnc2)c1`, the inhibition is 1%.

Consider `Cc1ccc(OCC(=O)Nc2ccc(S(=O)(=O)Nc3ccccn3)cc2)cc1`, for which the inhibition was 0.56%.

`CC1=C/C(=N\S(=O)(=O)c2ccccc2)C(C(C)C)=CC1=O`: the inhibition was 5.54%.

For `N#Cc1ncc(C(F)(F)F)cc1Oc1cccnc1`, the inhibition is 3.06%.

For the compound `Cc1ccc(OCC(=O)N/N=C/c2ccncc2)cc1`, the inhibition is -0.78%.

On to `O=C1/C(=C\c2ccsc2)NC(=S)N1c1ccccc1`, for which the inhibition is 1.31%.

On to `COc1ccc(C(=O)NN(C)c2nc(-c3ccccc3)cc(C)c2S(C)(=O)=O)cc1`, for which the inhibition is 6.2%.

For the compound `CC1(C)CCSC(/C=C/c2ccccc2)=N1`, the inhibition was -2.99%.

`CC(C)NC(=S)N1CCN(C(c2ccccc2)c2ccccc2)CC1`: the inhibition is 5.27%.

For the compound `COc1ccc(-c2csc(-c3cccs3)n2)cc1OC`, the inhibition is 6.08%.

Turning to `Cc1cc(N2CCN(Cc3ccc4c(c3)OCO4)CC2)n2ncnc2n1`, the inhibition is 8.83%.

Turning to `C/C(=N\N1CCN(Cc2ccc(C)cc2)CC1)c1ccco1`, the inhibition was 3.54%.

For `O=C(Cn1c(COc2ccccc2)nc2ccccc21)Nc1cc(Cl)c(Cl)cc1Cl`, the inhibition is 2.68%.

Consider `Cc1ccc2c(c1)C(O)(CC(=O)c1cccc(-n3cccc3)c1)C(=O)N2` (configuration not stated), for which the inhibition is 9.56%.

In the case of `Cc1ccc(CN2CCN(Cc3ccccc3-c3ccco3)CC2CCO)o1` (configuration not stated), the inhibition was 6.27%.

Take `Cc1ccc(C2CCN(C(=S)Nc3cccc(Cl)c3)C2)cc1` (configuration not stated): the inhibition was 54% (active).

In the case of `CCNC(=O)c1sccc1-n1cccc1`, the inhibition is 2.59%.

For the compound `C[C@@H](C(=O)N1CCNCC1)n1cc(CCC(=O)O)nn1`, the inhibition is -3.7%.

For `COC(=O)C(C)Sc1nc2c(c(=O)n(C)c(=O)n2C)n1Cc1cccc(C)c1` (configuration not stated), the inhibition is 4%.

Take `CNc1nnc(-c2ccco2)s1`: the inhibition was -0.97%.

On to `O=C(Nn1c(SCc2ccc([N+](=O)[O-])cc2)nc2ccccc2c1=O)c1ccc(F)cc1`, for which the inhibition was -1.55%.

For the compound `O=c1[nH]c2cccnc2n(CCNc2ncc(C(F)(F)F)cc2Cl)c1=O`, the inhibition was 3.7%.

For `O=C(COC(=O)c1cc(=O)[nH]c2ccccc12)Nc1nc(-c2cccc(Br)c2)cs1`, the inhibition is 3.32%.

As to `C[C@@H]1C[C@@H]2O[C@H]2/C=C\C=C\C(=O)Cc2c(Cl)c(O)cc(O)c2C(=O)O1`, the inhibition was 104% (active).

Consider `CS(=O)(=O)c1ccc2nnn(OCC(=O)Nc3cccc(C#N)c3)c2c1`, for which the inhibition is -2.77%.

`Oc1ccc2ccccc2c1N=Nc1nccs1`: the inhibition was 101% (active).

`O=C(Nc1ccccc1Cl)/C(Cl)=C(\Cl)S(=O)c1ccccc1` (configuration not stated): the inhibition was 104% (active).

Regarding `Cc1cccc(NC(=O)COc2ccccc2C)n1`, the inhibition is 83.3% (active).

As to `CC(C)(C)SCCNC(=O)c1cccc([N+](=O)[O-])c1`, the inhibition was 5.58%.

With `CC1CCCCN1S(=O)(=O)c1ccc(S(=O)(=O)N(CC(=O)Nc2ccccc2)Cc2cccs2)cc1` (configuration not stated), the inhibition was 1.87%.

For `COc1cccc(Nc2nnc(SCC(=O)N3CC(=O)Nc4ccccc43)s2)c1`, the inhibition was -3.89%.

For `O=C(/C=C/c1ccc(Cl)c([N+](=O)[O-])c1)c1ccc(O)cc1`, the inhibition was 2.68%.

For `CCOC(=O)c1cc(-c2ccc(F)cc2)n(CC(=O)NCc2ccccn2)c1C`, the inhibition was 5.17%.

Consider `CCOC(=O)C1=C(c2ccc(OC)cc2)C(=O)c2ccccc2C1=O`, for which the inhibition was 29.1% (active).

As to `Brc1ccc(-c2nn[nH]n2)cc1`, the inhibition was 0.72%.

With `COc1ccc(Nc2cc(Cl)ccc2C(=O)O)cn1`, the inhibition is -9.44%.

As for `O=C(C[n+]1cc(-c2ccc(Cl)c(Cl)c2)n2c1CCC2)c1cccs1`, the inhibition is 10.5%.

Consider `CCOc1ccccc1Oc1cn[nH]c1-c1ccc(OC)cc1O`, for which the inhibition is 94.7% (active).

As to `NS(=O)(=O)c1ccc(NC(=O)COC(=O)c2ccc(Cl)nc2)cc1`, the inhibition is 4.09%.

As for `O=C(CNCc1cccs1)Nc1cc(S(=O)(=O)N2CCCC2)ccc1Cl`, the inhibition was -6.85%.

As to `CCOc1cccc(NC(=O)Cn2nc(-c3ccc4c(c3)OCCO4)ccc2=O)c1`, the inhibition is 1.09%.

On to `CCCC(=O)Nc1nc2ccc(NC(=O)c3c(F)c(F)c(OC)c(F)c3F)cc2s1`, for which the inhibition is 83.3% (active).

In the case of `Cc1ccc(Nc2c3c(nc4ccccc24)CCC3)cc1`, the inhibition was -1.93%.

On to `O=S(=O)(c1ccc(-c2ccccc2)cc1)N1CCCC1`, for which the inhibition was 7.94%.

For `Cc1cc(N)n(-c2ccc(S(=O)(=O)N3CCCC3)cc2[N+](=O)[O-])n1`, the inhibition was 4.29%.

Turning to `Cc1ccc(Oc2nc(-c3ccccn3)nc3ccccc23)cc1`, the inhibition was -1.39%.

As to `CS(=O)(=O)Nc1cccc(-c2cn3ccccc3n2)c1`, the inhibition was 7.16%.

Consider `Cc1ccc(CC(=O)Nc2cccc(C#N)c2)cc1`, for which the inhibition is 6.45%.

In the case of `O=C(N/N=C/c1coc2ccccc2c1=O)c1cc2ccccc2o1`, the inhibition is 4.3%.

Turning to `COc1ccc(NS(=O)(=O)c2ccc(Oc3c(C#N)cccc3C#N)cc2)cc1`, the inhibition was 42% (active).

Consider `O=C(Cc1ccc2c(c1)CCCC2)Nc1ccccc1Cl`, for which the inhibition is 6.44%.

Turning to `COC(=O)COc1cccc2c(=O)n(CC(=O)NCc3ccccc3)ccc12`, the inhibition is 44.3% (active).

With `Cc1nn(-c2ccc([N+](=O)[O-])cc2)c(N)c1-c1ccccc1`, the inhibition is -2.11%.

On to `COc1ccccc1C1C2=C(COC2=O)Nc2cc3c(cc21)OCO3` (configuration not stated), for which the inhibition is 80.4% (active).

Turning to `COc1ccc(CCNS(=O)(=O)c2ccc(C(=O)NCc3ccco3)cc2)cc1OC`, the inhibition is 3.88%.

As to `Cn1ccc(=Nc2ccc(NC(=O)c3ccc(N=c4ccn(C)c5ccc([N+](=O)[O-])cc45)cc3)cc2)cc1`, the inhibition was 29.7% (active).

`COc1cc(OC)cc(C(=O)NC2CCN(C(=O)N3c4ccccc4Sc4ccccc43)CC2)c1`: the inhibition is 6.78%.

`Cc1cc2c(cc1C)[n+](C)cn2CC(O)COCC1CC=CCC1` (configuration not stated): the inhibition is 77.5% (active).

On to `CC(=O)Nc1ccc(/C=N/Nc2ccc(C(=O)c3c(C)cc4ccccn34)cc2[N+](=O)[O-])cc1`, for which the inhibition is -11.2%.

On to `CCOC(=O)C1=C(C)NC(=S)NC1c1cccs1` (configuration not stated), for which the inhibition is 3.93%.

Turning to `COC(=O)Nc1ccc(S(=O)(=O)N2CCN(CCN3C(=O)C4C5C=CC(C5)C4C3=O)CC2)cc1` (configuration not stated), the inhibition is 5.02%.

Consider `Cc1nn(-c2ccccc2)c(-n2cccc2)c1C(=O)O`, for which the inhibition was 7.83%.

On to `Cc1c(/C=N\NC(=O)c2cc3ccccc3o2)c2ccccc2n1C`, for which the inhibition was 41.3% (active).

For the compound `CCOC(=O)c1[nH]c2c(c1-c1ccccc1)C(=O)CC(c1ccc(Cl)cc1)C2` (configuration not stated), the inhibition is 8.29%.

With `O=C(NNc1ccccn1)c1ccc(Cl)nc1`, the inhibition is 3.58%.

For `Cn1c(=O)c2c(nc(N/N=C/c3cccs3)n2Cc2ccc(Br)cc2)n(C)c1=O`, the inhibition is 2.68%.

In the case of `O=C(COC(=O)CCCNC(=O)c1ccc(Cl)cc1)Nc1cc(Cl)ccc1Cl`, the inhibition is 2.29%.

`COc1ccc(-n2c(SCC(=O)NCc3ccco3)nnc2-c2c[nH]c3ccccc23)cc1`: the inhibition was 7.39%.

Turning to `CCN(C(=O)COC(=O)c1c(NC(C)=O)sc(C)c1C)C1CCS(=O)(=O)C1` (configuration not stated), the inhibition is 8.25%.

`Cc1c(Cl)c([N+](=O)[O-])nn1CC(=O)NCC1CCCO1` (configuration not stated): the inhibition is -0.44%.

Consider `C[n+]1ccc(/C=C/c2c[nH]c3ccccc23)cc1`, for which the inhibition is 75.7% (active).

In the case of `CCOC(=O)N1CCN(C(=O)C2CCN(c3ncnc4c3sc3cccc(F)c34)CC2)CC1`, the inhibition was 40.6% (active).

Turning to `O=C(CNS(=O)(=O)c1ccccc1)NCC(=O)OCc1ccccc1F`, the inhibition was 8.12%.

For the compound `CN1/C(=C\C(=O)c2oc3ccccc3c2N)C(C)(C)c2ccccc21`, the inhibition was 10.9%.

Regarding `O=C(Nc1cc(N2CCOCC2)ncn1)NC1(C(F)(F)F)Oc2ccc(Cl)cc2O1` (configuration not stated), the inhibition was 42.3% (active).

As for `CCOC(=O)c1[nH]c2c(c1C)C(=O)CC(c1ccc(N(C)C)cc1)C2` (configuration not stated), the inhibition is 4.47%.

Turning to `CCOC(=O)C1=C(CC)OC(N)=C(C#N)C1c1ccc(F)cc1F` (configuration not stated), the inhibition is 0.94%.

With `CCOC(=O)c1ccc(NC(=O)CSc2ncccn2)cc1`, the inhibition is 0.67%.

Turning to `CCN(CC)c1ccc(NC(=O)c2ccc(Cl)nc2)cc1`, the inhibition was 72.5% (active).

Consider `Fc1ccc2[nH]c3c(N4CCSCC4)ncnc3c2c1`, for which the inhibition is 2.75%.

Consider `CCc1ccc(-n2c(SCc3cc(=O)n4cc(Br)ccc4n3)nc3[nH]ncc3c2=O)cc1`, for which the inhibition was 3.56%.

Turning to `CCCOC(=O)c1[nH]c2c(c1C)C(=O)CC(c1cccs1)C2` (configuration not stated), the inhibition was 75.9% (active).

Regarding `O=S(=O)(NCc1ccco1)c1cnc(Cl)c(Cl)c1`, the inhibition is -2.02%.

For `Cc1ccccc1CS(=O)(=O)CC1(O)CCN(C(=O)c2cccc(C(F)(F)F)c2)CC1`, the inhibition was -1.41%.

Consider `Cc1ccc(S(=O)(=O)CC(=O)Nc2c(C)n(C)n(-c3ccccc3)c2=O)cc1`, for which the inhibition was 7.55%.

For the compound `Oc1ccc(N=Nc2nccs2)c(O)c1`, the inhibition was 0.92%.

On to `COc1cccc(C(=O)Nc2ccc(NC(=O)c3ccco3)cn2)c1`, for which the inhibition was -2.07%.

Take `COc1ccc(S(=O)(=O)NCC2CCCN(C(=O)c3occc3C)C2)cc1` (configuration not stated): the inhibition is 7.62%.

For `CC1(C)CC(=O)C/C(=N\NC(=O)c2cccs2)C1`, the inhibition was 8.84%.

For `Cc1ccc(C(=O)Nc2nc(N)n(-c3ccccc3)n2)cc1`, the inhibition is -1.21%.

Turning to `COc1ccc(C(=O)C[n+]2ccc(C)cc2)cc1`, the inhibition is 2.06%.

Consider `COc1ccc2[nH]c(C(=O)Nc3ccccc3Cl)cc2c1`, for which the inhibition was -2.76%.

For the compound `COc1cccc(-n2c(SCC(=O)c3c[nH]c4ccccc34)nc3ccccc3c2=O)c1`, the inhibition is 3.88%.

As to `Nc1ccc(C(=O)OCC(=O)NC2CCS(=O)(=O)C2)cc1[N+](=O)[O-]` (configuration not stated), the inhibition is -1.89%.

Consider `Cc1cc(CNC(=O)c2cccc([N+](=O)[O-])c2)c2ccccc2n1`, for which the inhibition was -2.87%.
